Test results as given in PubChem BioAssay (NCATS).
A number with no mark means an inactive call. Results filed as inconclusive are left out. Where a call stands in place of a potency, no number is given. Active and inactive are the calls of the source. Unless noted, the call rests on the fitted dose curve; in most records, active means well fitted curve in the direction sought with a large enough effect; inconclusive means small, poorly fitted or top-dose-only effect, or another doubt; inactive means no such curve, though single readings can be large; an effect the other way counts as inactive or inconclusive.

What was measured:
[1] = P-glycoprotein substrates identified in KB-8-5-11 adenocarcinoma cell line, qHTS therapeutic library screen (AID 1346987); further: nearly all actives have a fitted effect of over 65% in size; further: potency means the concentration at half of the fitted maximal effect
Summary of the method: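 Human cervical adenocarcinoma KB-8-5-11 cells, selected in colchicine to over-express P-gp and assayed without it, were exposed for 72 h to titrated compounds. An ATP-based luminescent viability signal gave AC50.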

[2] = Natriuretic polypeptide receptor (hNpr1) antagonism - Pilot counterscreen GloSensor control cell line (AID 1347045; calls by dose curve; further: potency means the concentration at half of the fitted maximal effect)
Summary of the method: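 The SNP-driven cGMP luminescence signal (50 uM, 20 min, room temperature) was measured in GloSensor HEK293 control cells. Compounds were tested as a LOPAC titration series and preincubated for 30-50 min.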

[3] = molecular target: Atrial natriuretic peptide receptor 1 (Homo sapiens) (UniProt P16066); test: Natriuretic polypeptide receptor (hNpr1) antagonism - Pilot screen (AID 1347049; calls by dose curve;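 further: agonist-evoked cGMP luminescence read 20 min after hNppA addition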; further: potency means the concentration at half of the fitted maximal effect)
Atrial natriuretic peptide receptor 1 (Homo sapiens), sequence (P16066 whole entry, looked up): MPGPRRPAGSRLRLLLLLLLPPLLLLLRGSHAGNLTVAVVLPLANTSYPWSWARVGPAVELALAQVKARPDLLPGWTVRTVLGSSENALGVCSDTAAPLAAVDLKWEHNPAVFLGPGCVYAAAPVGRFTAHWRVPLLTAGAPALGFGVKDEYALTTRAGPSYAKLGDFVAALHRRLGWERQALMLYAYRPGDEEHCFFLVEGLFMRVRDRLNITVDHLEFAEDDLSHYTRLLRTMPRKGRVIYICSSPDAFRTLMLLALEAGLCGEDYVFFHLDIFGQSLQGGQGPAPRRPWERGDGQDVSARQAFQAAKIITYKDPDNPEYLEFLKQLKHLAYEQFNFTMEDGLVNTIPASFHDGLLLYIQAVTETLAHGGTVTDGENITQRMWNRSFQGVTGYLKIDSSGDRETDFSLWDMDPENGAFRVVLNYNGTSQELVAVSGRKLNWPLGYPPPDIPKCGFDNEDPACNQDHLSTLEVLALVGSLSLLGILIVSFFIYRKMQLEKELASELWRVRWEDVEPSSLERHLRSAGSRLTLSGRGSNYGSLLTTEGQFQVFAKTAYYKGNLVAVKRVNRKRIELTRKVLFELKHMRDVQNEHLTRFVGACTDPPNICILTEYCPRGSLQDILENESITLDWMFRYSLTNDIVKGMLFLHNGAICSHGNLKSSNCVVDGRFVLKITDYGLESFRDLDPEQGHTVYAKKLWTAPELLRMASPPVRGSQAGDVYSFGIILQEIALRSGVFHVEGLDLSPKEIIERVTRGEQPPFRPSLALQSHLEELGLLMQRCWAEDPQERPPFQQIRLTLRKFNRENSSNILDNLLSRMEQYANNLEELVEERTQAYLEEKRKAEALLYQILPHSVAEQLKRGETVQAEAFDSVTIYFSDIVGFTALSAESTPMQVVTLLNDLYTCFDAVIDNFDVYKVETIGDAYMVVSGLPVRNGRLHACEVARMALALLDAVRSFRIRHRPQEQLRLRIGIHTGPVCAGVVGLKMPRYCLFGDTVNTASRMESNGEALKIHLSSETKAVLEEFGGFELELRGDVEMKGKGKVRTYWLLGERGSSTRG
Summary of the method: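 cGMP-sensor HEK293/hNpr1 cells, 1500/well, plated overnight at 37C. 2% GloSensor reagent, 2 h RT. Compound (23 nL pin transfer) 30 min RT, baseline luminescence pre-read. 0.1 nM hNppA, 20 min RT, post-read.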

[4] = molecular target: Atrial natriuretic peptide receptor 2 (Homo sapiens) (UniProt P20594); test: Natriuretic polypeptide receptor (hNpr2) antagonism - Pilot subtype selectivity assay (AID 1347050; calls by dose curve; further: potency means the concentration at half of the fitted maximal effect)
Atrial natriuretic peptide receptor 2 (Homo sapiens), sequence (P20594 whole entry, looked up): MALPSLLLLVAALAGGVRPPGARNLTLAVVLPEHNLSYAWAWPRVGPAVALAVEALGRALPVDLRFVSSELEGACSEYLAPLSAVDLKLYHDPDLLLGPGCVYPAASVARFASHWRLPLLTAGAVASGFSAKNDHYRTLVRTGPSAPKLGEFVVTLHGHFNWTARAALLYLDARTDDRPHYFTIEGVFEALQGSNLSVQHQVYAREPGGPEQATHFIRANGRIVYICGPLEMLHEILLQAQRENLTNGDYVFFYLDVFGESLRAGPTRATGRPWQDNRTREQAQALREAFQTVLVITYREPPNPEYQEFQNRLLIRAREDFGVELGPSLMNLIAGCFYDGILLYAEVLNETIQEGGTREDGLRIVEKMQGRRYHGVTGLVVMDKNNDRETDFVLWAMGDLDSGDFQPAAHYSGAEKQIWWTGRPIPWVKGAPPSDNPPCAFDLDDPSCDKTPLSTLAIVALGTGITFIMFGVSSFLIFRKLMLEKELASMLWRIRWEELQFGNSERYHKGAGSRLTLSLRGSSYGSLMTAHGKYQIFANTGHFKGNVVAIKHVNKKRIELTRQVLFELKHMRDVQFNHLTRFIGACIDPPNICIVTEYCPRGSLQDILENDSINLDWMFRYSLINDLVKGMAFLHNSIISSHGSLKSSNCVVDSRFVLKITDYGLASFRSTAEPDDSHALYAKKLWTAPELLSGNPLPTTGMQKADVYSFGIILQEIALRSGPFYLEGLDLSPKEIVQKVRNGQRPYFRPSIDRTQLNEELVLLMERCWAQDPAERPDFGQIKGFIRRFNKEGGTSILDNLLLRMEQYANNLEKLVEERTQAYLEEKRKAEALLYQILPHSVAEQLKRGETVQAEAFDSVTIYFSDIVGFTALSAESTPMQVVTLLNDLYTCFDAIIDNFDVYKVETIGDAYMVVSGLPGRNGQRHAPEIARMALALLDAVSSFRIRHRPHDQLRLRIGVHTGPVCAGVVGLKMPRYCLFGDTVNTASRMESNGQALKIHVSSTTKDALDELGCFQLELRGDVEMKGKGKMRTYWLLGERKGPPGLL
Summary of the method: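 Luminescence from a genetically encoded cGMP luciferase biosensor in hNpr2-expressing HEK293 cells is read before and 20 min after adding 1 nM hNppC. Test compounds, in interplate 1:5 titrations, are added 30-50 min ahead of the agonist.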

[5] = NS1 protein of Zika virus - qHTS assay to identify small molecule inhibitors in human HEK 293 cells (AID 1347053); further: series mostly up to about 46 µM; nearly all actives have a fitted effect of over 55% in size
Summary of the method: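 TR-FRET signal from two anti-ZIKV NS1 antibodies quantified NS1 in HEK 293 cells 24 h after MR766 infection at MOI = 0.5; compounds were added 1 h before virus. Uninfected cells and infected cells defined the NS1 normalization range.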

[6] = molecular target: T1, Tyrosine-protein phosphatase non-receptor type substrate 1 (Homo sapiens) + Leukocyte surface antigen CD47 (Homo sapiens) (UniProt P78324+Q08722); test: CD47-SIRPalpha protein protein interaction - LANCE assay qHTS validation (AID 1347057; active means well fitted curve in the direction sought with a large enough effect in the signal ratio, with a control signal flat, not every such curve was filed as active; the % refers to the signal ratio; further: series mostly up to about 38 µM)
T1 sequence (P78324 whole entry, looked up, the tested form may be a part): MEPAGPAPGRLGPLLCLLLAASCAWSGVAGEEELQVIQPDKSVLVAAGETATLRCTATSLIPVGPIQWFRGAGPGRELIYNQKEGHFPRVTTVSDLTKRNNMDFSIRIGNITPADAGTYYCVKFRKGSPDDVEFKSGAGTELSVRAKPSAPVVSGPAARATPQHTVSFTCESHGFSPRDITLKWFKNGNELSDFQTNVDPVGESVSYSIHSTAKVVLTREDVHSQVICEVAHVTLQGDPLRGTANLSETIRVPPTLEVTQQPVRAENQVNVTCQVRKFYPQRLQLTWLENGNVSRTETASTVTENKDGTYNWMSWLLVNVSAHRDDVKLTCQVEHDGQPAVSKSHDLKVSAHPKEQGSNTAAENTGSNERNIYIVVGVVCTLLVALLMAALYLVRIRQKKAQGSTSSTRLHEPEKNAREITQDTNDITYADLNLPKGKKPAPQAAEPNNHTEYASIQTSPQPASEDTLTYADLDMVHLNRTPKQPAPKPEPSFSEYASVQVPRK
T1 sequence (Q08722 whole entry, looked up, the tested form may be a part): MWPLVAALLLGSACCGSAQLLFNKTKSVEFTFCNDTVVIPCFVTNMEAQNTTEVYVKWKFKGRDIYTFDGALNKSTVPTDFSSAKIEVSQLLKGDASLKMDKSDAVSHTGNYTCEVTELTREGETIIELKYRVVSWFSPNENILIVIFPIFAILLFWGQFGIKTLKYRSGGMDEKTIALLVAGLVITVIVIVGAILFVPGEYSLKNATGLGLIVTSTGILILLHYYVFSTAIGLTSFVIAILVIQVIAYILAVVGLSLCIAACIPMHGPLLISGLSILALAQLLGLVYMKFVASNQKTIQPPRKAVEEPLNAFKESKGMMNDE
Summary of the method: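 Inhibition of soluble CD47/SIRPalpha ectodomain association by titrated compounds, measured as 665/615 nm time-resolved FRET ratio after sequential 30 min room-temperature incubations.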

[7] = molecular target: T1, Tyrosine-protein phosphatase non-receptor type substrate 1 (Homo sapiens) + Leukocyte surface antigen CD47 (Homo sapiens); test: CD47-SIRPalpha protein protein interaction - Alpha assay qHTS validation (AID 1347059);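 further: bead proximity luminescence from CD47 binding SIRPalpha after compound preincubation with SIRPalpha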
Summary of the method: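 SIRPalpha-biotin 25 nM + cpd, 30 min RT, dark; add CD47-His 12.5 nM, 30 min; add Ni-NTA/SAV beads 10 ug/mL, 30 min; AlphaScreen. Buffer PBS pH 7.4 + 0.05% IGEPAL CA-630. Non-biotinylated SIRPalpha as control inhibitor.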

[8] = molecular target: Parathyroid hormone/parathyroid hormone-related peptide receptor (Homo sapiens) (UniProt Q03431); test: qHTS for PTHR1 Agonists: Optimization Screen against the NCGC LOPAC library (AID 1347079);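 further: GloSensor cAMP luminescence in HEK-293 GP2 cells expressing human PTHR1 with IBMX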
Parathyroid hormone/parathyroid hormone-related peptide receptor (Homo sapiens), sequence (Q03431 whole entry, looked up): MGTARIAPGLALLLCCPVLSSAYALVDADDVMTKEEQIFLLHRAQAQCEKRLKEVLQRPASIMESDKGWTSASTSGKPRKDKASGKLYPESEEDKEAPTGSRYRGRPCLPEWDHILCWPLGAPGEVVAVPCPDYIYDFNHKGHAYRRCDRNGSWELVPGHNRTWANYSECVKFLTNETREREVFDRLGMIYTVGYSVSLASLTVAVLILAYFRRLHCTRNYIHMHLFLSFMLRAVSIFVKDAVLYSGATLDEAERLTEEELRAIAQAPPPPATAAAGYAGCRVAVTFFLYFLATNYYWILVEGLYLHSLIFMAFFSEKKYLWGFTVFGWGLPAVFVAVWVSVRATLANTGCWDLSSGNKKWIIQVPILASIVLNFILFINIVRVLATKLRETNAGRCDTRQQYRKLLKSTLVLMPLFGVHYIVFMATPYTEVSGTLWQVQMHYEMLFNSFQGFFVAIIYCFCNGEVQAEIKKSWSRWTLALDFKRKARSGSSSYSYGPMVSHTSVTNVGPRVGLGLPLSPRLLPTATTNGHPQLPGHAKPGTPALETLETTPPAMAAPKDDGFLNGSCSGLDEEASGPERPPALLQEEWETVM
Summary of the method: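 Signal increase flags agonism. GP2 cells, derived from HEK-293, express human PTHR1 and a GloSensor cAMP construct.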

[9] = qHTS of pediatric cancer cell lines to identify multiple opportunities for drug repurposing: Primary screen for TC32 cells (AID 1347089); further: nearly all actives have a fitted effect of over 60% in size; further: potency means the concentration at half of the fitted maximal effect
Summary of the method: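 TC32 cells, 500-1,000/well in growth medium, compound-treated 48 h at 37 °C; viability from CellTiter-Glo luminescence. Primary screen: MIPE 11-point (0.78 nM–46 µM final), NPC 8-point (0.59 nM–46 µM final); confirmatory at 11-point dilutions.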

[10] = qHTS of pediatric cancer cell lines to identify multiple opportunities for drug repurposing: Primary screen for DAOY cells (AID 1347090); further: nearly all actives have a fitted effect of over 55% in size; further: potency means the concentration at half of the fitted maximal effect
Summary of the method: (§1)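 Viability measured as metabolically active cells via CellTiter-Glo luminescence following 48 hours of compound exposure, 11-point dilutions in confirmatory testing. 500-1,000 cells/well plated 5 hours before dosing; controls were DMSO and 2.3 µM bortezomib.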

[11] = qHTS of pediatric cancer cell lines to identify multiple opportunities for drug repurposing: Primary screen for SJ-GBM2 cells (AID 1347091)
Summary of the method: as §1

[12] = qHTS of pediatric cancer cell lines to identify multiple opportunities for drug repurposing: Primary screen for A673 cells (AID 1347092); further: nearly all actives have a fitted effect of over 45% in size; further: potency means the concentration at half of the fitted maximal effect
Summary of the method: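 A673 cells (500-1,000 cells/well) were treated 48 hours at 37 degrees C with compounds at 11-point (0.78 nM to 46 µM) or 8-point (0.59 nM to 46 µM) dilutions. Viability read by CellTiter-Glo luminescence; concentration-response curves fitted.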

[13] = qHTS of pediatric cancer cell lines to identify multiple opportunities for drug repurposing: Primary screen for SK-N-MC cells (AID 1347093); further: potency means the concentration at half of the fitted maximal effect
Summary of the method: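 Metabolically active cells were quantified by ATP-dependent luminescence (CellTiter-Glo, 15 min at room temperature) following 48 h treatment. Cells had been plated at 500-1,000 per well and settled for 5 h beforehand.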

[14] = qHTS of pediatric cancer cell lines to identify multiple opportunities for drug repurposing: Primary screen for BT-37 cells (AID 1347094); further: potency means the concentration at half of the fitted maximal effect
Summary of the method: (§2)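 Plated cells (500-1,000 per well, growth media) were allowed to settle for 5 hours, treated with compound dilutions for 48 hours, then lysed with CellTiter-Glo for 15 min at room temperature before luminescence reading.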

[15] = qHTS of pediatric cancer cell lines to identify multiple opportunities for drug repurposing: Primary screen for NB-EBc1 cells (AID 1347095)
Summary of the method: as §2

[16] = qHTS of pediatric cancer cell lines to identify multiple opportunities for drug repurposing: Primary screen for U-2 OS cells (AID 1347096); further: nearly all actives have a fitted effect of over 50% in size; further: potency means the concentration at half of the fitted maximal effect
Summary of the method: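 Viability after 48 h compound treatment at 37C, 500-1,000 cells/well, read as ATP luminescence with CellTiter-Glo. Primary screens used 11-point (MIPE, 0.78 nM-46 µM) or 8-point (NPC, 0.59 nM-46 µM) final concentrations; follow-up screens used 11-point dilutions.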

[17] = molecular target: T1, Tyrosine-protein phosphatase non-receptor type substrate 1 (Homo sapiens) + Leukocyte surface antigen CD47 (Homo sapiens); test: CD47-SIRPalpha protein protein interaction - HTRF assay qHTS validation (AID 1347058; active means well fitted curve in the direction sought with a large enough effect in the signal ratio, not every such curve was filed as active; the % refers to the signal ratio; further: series mostly up to about 38 µM)
Summary of the method: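 Soluble extracellular domains (6His-CD47, Avi-tag-biotinylated SIRPalpha) in PBS pH 7.4 with 0.05% IGEPAL CA-630. Compounds were preincubated 30 min at RT with CD47 and anti-His-Eu, then SIRPalpha and SAV-XL665 were added. TR-FRET 665/615 ratio.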

SMILES: COc1ccc(/C=C/C(=O)Nc2ccccc2C(=O)O)cc1OC
- Potency [1]: inactive
- Potency [2]: 1.85 µM (active)
- Potency [3]: 9.53 µM (active)
- Potency [4]: 3.69 µM (active)
- Potency [5]: inactive
- Potency [6]: inactive
- Potency [7]: inactive
- Potency [8]: inactive

SMILES: CN(C)CCn1nnnc1SCC1=C(C(=O)O)N2C(=O)[C@@H](NC(=O)Cc3csc(N)n3)[C@H]2SC1
- Potency [1]: inactive
- Potency [5]: inactive
- Potency [9]: inactive
- Potency [10]: inactive
- Potency [11]: inactive
- Potency [12]: inactive
- Potency [13]: inactive
- Potency [14]: inactive
- Potency [15]: inactive
- Potency [16]: inactive

SMILES: O=C(Nc1ccc2[nH]ncc2c1)C1CCC1
- Potency [1]: inactive
- Potency [5]: inactive
- Potency [6]: inactive
- outcome [17]: inactive
- Potency [7]: inactive

SMILES: C=CCCCCCCCCC(=O)O
- Potency [1]: inactive
- Potency [5]: inactive
- Potency [9]: inactive
- Potency [10]: inactive
- Potency [11]: inactive
- Potency [12]: inactive
- Potency [13]: inactive
- Potency [14]: inactive
- Potency [15]: inactive
- Potency [16]: inactive

SMILES: N=c1ccn2c(n1)O[C@H]1[C@H](O)[C@@H](CO)O[C@H]12
- Potency [1]: inactive
- Potency [2]: inactive
- Potency [3]: inactive
- Potency [4]: inactive
- Potency [5]: inactive
- Potency [6]: inactive
- outcome [17]: inactive
- Potency [7]: inactive
- Potency [8]: inactive

SMILES: NCCO
- Potency [1]: inactive
- Potency [5]: inactive
- Potency [9]: inactive
- Potency [10]: inactive
- Potency [11]: inactive
- Potency [12]: inactive
- Potency [13]: inactive
- Potency [14]: inactive
- Potency [15]: inactive
- Potency [16]: inactive

SMILES: CO[C@@]1(NC(=O)Cc2cccs2)C(=O)N2C(C(=O)O)=C(COC(N)=O)CS[C@@H]21
- Potency [1]: inactive
- Potency [5]: inactive
- Potency [9]: inactive
- Potency [10]: inactive
- Potency [11]: inactive
- Potency [12]: inactive
- Potency [13]: inactive
- Potency [14]: inactive
- Potency [15]: inactive
- Potency [16]: inactive

SMILES: O=C(O)[C@H](O)[C@@H](O)[C@H](O)[C@H](O)CO
- Potency [1]: inactive

SMILES: COc1cc(NC(C)CCCN)c2ncccc2c1 (centres undefined)
- Potency [1]: inactive
- Potency [5]: inactive
- Potency [9]: 16.7 µM (active)
- Potency [10]: inactive
- Potency [11]: inactive

SMILES: CCNC(=O)[C@H]1O[C@@H](n2cnc3c(N)nc(NCCc4ccc(CCC(=O)O)cc4)nc32)[C@H](O)[C@@H]1O
- Potency [1]: inactive
- Potency [2]: inactive
- Potency [3]: inactive
- Potency [4]: inactive
- Potency [8]: inactive

SMILES: Nc1ccc(O)c(C(=O)O)c1
- Potency [1]: inactive
- Potency [5]: inactive
- Potency [9]: inactive
- Potency [10]: inactive
- Potency [11]: inactive
- Potency [12]: inactive
- Potency [13]: inactive
- Potency [14]: inactive
- Potency [15]: inactive
- Potency [16]: inactive

SMILES: CCC1C(=O)OCC1Cc1cncn1C (centres undefined)
- Potency [1]: inactive
- Potency [2]: inactive
- Potency [3]: inactive
- Potency [4]: inactive
- Potency [5]: inactive
- Potency [6]: inactive
- outcome [17]: inactive
- Potency [8]: inactive
- Potency [9]: inactive
- Potency [10]: inactive
- Potency [11]: inactive
- Potency [12]: inactive
- Potency [13]: inactive
- Potency [14]: inactive
- Potency [15]: inactive
- Potency [16]: inactive

SMILES: CN(C)[C@@H]1C(=O)C(C(=O)NCN2CCCC2)=C(O)[C@@]2(O)C(=O)C3=C(O)c4c(O)cccc4[C@@](C)(O)C3C[C@@H]12 (some centres undefined)
- Potency [1]: inactive
- Potency [5]: inactive
- Potency [9]: inactive
- Potency [10]: inactive
- Potency [11]: inactive
- Potency [12]: inactive
- Potency [13]: inactive
- Potency [14]: inactive
- Potency [15]: inactive
- Potency [16]: inactive

SMILES: CC(C(=O)O)c1ccc(C(=O)c2cccs2)cc1 (centres undefined)
- Potency [1]: inactive
- Potency [5]: inactive
- Potency [9]: inactive
- Potency [10]: inactive
- Potency [11]: inactive
- Potency [12]: inactive
- Potency [13]: inactive
- Potency [14]: inactive
- Potency [15]: inactive
- Potency [16]: inactive

SMILES: COC(=O)C1=C(C)NC(C)=C(C(=O)OC)C1c1cccc(NC(=O)NCCCN2CCC(c3cccc(OC)c3)CC2)c1
- Potency [1]: inactive
- Potency [6]: inactive
- outcome [17]: inactive

SMILES: COc1cc(C(O)CO)ccc1OS(=O)(=O)O (centres undefined)
- Potency [2]: inactive
- Potency [3]: inactive
- Potency [4]: inactive
- Potency [5]: inactive
- Potency [6]: inactive
- outcome [17]: inactive
- Potency [7]: inactive
- Potency [8]: inactive

SMILES: CN(C)c1ccc(C(=C2C=CC(=[N+](C)C)C=C2)c2ccccc2)cc1
- Potency [1]: 23.1 µM (active)
- Potency [9]: 0.105 µM (active)
- Potency [10]: 0.106 µM (active)
- Potency [12]: 0.0422 µM (active)
- Potency [13]: 0.0531 µM (active)
- Potency [14]: 0.0978 µM (active)
- Potency [16]: 1.33 µM (active)

SMILES: COc1cc2c3cc1Oc1cc(ccc1O)C[C@@H]1c4c(cc(OC)c(O)c4Oc4ccc(cc4)C[C@@H]3N(C)CC2)CC[N+]1(C)C
- Potency [1]: inactive
- Potency [5]: inactive
- Potency [9]: inactive
- Potency [10]: inactive
- Potency [11]: inactive
- Potency [12]: inactive
- Potency [14]: inactive
- Potency [15]: inactive
- Potency [16]: inactive

SMILES: Nc1c(CC(=O)O)cccc1C(=O)c1ccc(Br)cc1
- Potency [1]: inactive
- Potency [5]: inactive
- Potency [9]: inactive
- Potency [10]: inactive
- Potency [11]: inactive
- Potency [12]: inactive
- Potency [13]: inactive
- Potency [14]: inactive
- Potency [15]: inactive
- Potency [16]: inactive

SMILES: CC1OC1P(=O)(O)O (centres undefined)
- Potency [2]: inactive
- Potency [3]: inactive
- Potency [4]: inactive
- Potency [5]: inactive
- Potency [6]: inactive
- outcome [17]: inactive
- Potency [7]: inactive
- Potency [8]: inactive
